# “And” between values parts separate entries of the source, which are not always exact repeats. Equal values may be shown once. Unmarked numbers belong to inactive results. Results filed as inconclusive are left out. Entries that show only a call come without a potency. The source made the active and inactive calls. Unless noted, calls come from the whole dose curve; as a rule, active = well fitted curve in the direction sought with a large enough effect in the repeat runs; inconclusive = weak or mixed curves; inactive = no such curve, though single readings can be large; an effect the other way counts as inactive or inconclusive.
# Tests used:
# [1] = qHTS assay to identify small molecule antagonists of the estrogen receptor alpha (ER-alpha) signaling pathway using the BG1 cell line in the presence of 0.1 nM 17-beta-estradiol - cell viability counter screen (AID 1259241); note: nearly all actives have a fitted effect of over 40% in size
# Summary of the method: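 Cells were plated and left 24 hr, compounds in DMSO were pinned in, 17beta-estradiol was added to 0.1 nM final, and after 22 hr CellTiter-Fluor reagent was added for 30 min before fluorescence was read.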
# [2] = biological target: Androgen receptor (Homo sapiens) (UniProt P10275); experiment: qHTS assay to identify small molecule antagonists of the androgen receptor (AR) signaling pathway using the MDA cell line in the presence of 0.5 nM R1881 (AID 1259243); note: potency is the fitted concentration of half-maximal effect; nearly all actives have a fitted effect of over 50% in size
# Chain of Androgen receptor (Homo sapiens) (P10275 whole entry, looked up): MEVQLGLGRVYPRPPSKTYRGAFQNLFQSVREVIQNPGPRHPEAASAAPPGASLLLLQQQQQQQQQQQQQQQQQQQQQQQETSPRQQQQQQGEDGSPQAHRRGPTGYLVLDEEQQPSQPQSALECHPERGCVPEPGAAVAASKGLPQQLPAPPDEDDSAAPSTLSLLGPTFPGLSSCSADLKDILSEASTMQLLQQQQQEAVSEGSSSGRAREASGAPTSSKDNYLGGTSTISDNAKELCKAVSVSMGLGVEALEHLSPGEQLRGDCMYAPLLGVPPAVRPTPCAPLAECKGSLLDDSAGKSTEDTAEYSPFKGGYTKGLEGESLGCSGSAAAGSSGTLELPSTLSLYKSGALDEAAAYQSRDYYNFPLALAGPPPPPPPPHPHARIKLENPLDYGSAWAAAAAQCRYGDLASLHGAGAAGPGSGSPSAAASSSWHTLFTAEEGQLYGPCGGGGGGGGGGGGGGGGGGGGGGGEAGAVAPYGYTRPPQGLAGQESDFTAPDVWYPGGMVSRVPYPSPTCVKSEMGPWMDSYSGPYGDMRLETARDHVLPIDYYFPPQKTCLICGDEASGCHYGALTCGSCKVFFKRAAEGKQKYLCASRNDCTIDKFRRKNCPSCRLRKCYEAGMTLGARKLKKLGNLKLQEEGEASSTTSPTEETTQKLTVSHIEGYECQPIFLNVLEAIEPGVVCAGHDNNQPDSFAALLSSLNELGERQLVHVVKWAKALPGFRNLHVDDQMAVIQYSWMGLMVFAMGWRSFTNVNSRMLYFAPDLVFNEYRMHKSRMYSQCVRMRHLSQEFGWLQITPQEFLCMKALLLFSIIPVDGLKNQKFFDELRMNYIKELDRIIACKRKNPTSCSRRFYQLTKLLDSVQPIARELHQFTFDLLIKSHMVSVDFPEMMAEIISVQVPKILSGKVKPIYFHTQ
# Summary of the method: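 MDA-kb2 human breast carcinoma cells carrying an MMTV-luciferase reporter (AR- and GR-responsive) were plated, rested 5 hr at 37C, dosed with compounds, then stimulated with 0.5 nM R1881 (final) for 16 hr; luminescence was read after ONE-Glo.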
# [3] = qHTS assay to identify small molecule phospholipidosis (PLD) inducers (AID 1259344; active = well fitted curve in the direction sought with a large enough effect; an effect the other way counts as inactive or inconclusive)
# Summary of the method: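 Fluorescent phospholipid staining (LipidTOX Red) measured by automated microscopy in fixed HepG2 cells after 24 h treatment; nuclei counterstained with Hoechst 33342; amiodarone as reference inducer.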
# [4] = qHTS assay to identify small molecule HDAC inhibitors - cell viability counter screen (AID 1259365); note: series mostly up to about 92 µM; nearly all actives have a fitted effect of over 50% in size
# Summary of the method: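 Counter screen in wild-type HCT-116 cells: compounds dissolved in DMSO are pin-transferred onto overnight-plated cells and left 2hr at 37C. ATP-based CellTiter-Glo luminescence then measures viable cells.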
# [5] = qHTS assay to identify small molecule agonists of the sonic hedgehog signaling (Shh) pathway - cell viability counter screen (AID 1259366); note: nearly all actives have a fitted effect of over 50% in size; note: potency is the fitted concentration of half-maximal effect
# Summary of the method: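 Cells are plated at 2,000 per well and left 4hr at 37C, 5% CO2 before compound addition. After 23hr of treatment, CellTiter-Fluor reagent is added for 1hr at 37C and fluorescence is measured.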
# [6] = qHTS assay to identify small molecule antagonists of the sonic hedgehog signaling (Shh) pathway - cell viability counter screen (AID 1259367); note: nearly all actives have a fitted effect of over 55% in size
# Summary of the method: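 Using CellTiter-Fluor, viability of Gli1-Luc reporter 3T3 cells is read by fluorescence in the wells used for the Shh luciferase assay. Treatment lasts 23 hr with conditioned medium, then reagent 1 hr at 37C.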
# [7] = qHTS assay to identify small molecule agonists of the sonic hedgehog signaling (Shh) pathway (AID 1259368; calls by dose curve; note: nearly all actives have a fitted effect of over 15% in size; note: potency is the fitted concentration of half-maximal effect)
# Summary of the method: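 NIH/3T3-derived 3T3Gli1-Luc cells carrying a stably integrated Gli1 response element–firefly luciferase reporter were plated, left 4 hr at 37 C, then given compounds in DMSO for 24 hr. Luminescence was read 30 min after adding luciferase reagent.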
# [8] = qHTS assay to identify small molecule agonists of the androgen receptor (AR) signaling pathway in the presence of an antagonist - cell viability counter screen (AID 1259379); note: nearly all actives have a fitted effect of over 25% in size; note: potency is the fitted concentration of half-maximal effect
# Summary of the method: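 MDA-kb2 human breast carcinoma cells (stable MMTV-luciferase, AR/GR responsive) were seeded 3,000 cells/well, pre-incubated 5 hr at 37C without CO2, then given 3.0uM nilutamide and compounds at 15 concentrations for 16 hr. Viability was read by CellTiter-Fluor fluorescence.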
# [9] = biological target: Estrogen receptor (Homo sapiens) (UniProt P03372); experiment: qHTS assay to identify small molecule antagonists of the estrogen receptor alpha (ER-alpha) signaling pathway using the BG1 cell line in the presence of 0.1 nM 17-beta-estradiol (AID 1259244); note: nearly all actives have a fitted effect of over 50% in size; note: potency is the fitted concentration of half-maximal effect
# Chain of Estrogen receptor (Homo sapiens) (P03372 whole entry, looked up): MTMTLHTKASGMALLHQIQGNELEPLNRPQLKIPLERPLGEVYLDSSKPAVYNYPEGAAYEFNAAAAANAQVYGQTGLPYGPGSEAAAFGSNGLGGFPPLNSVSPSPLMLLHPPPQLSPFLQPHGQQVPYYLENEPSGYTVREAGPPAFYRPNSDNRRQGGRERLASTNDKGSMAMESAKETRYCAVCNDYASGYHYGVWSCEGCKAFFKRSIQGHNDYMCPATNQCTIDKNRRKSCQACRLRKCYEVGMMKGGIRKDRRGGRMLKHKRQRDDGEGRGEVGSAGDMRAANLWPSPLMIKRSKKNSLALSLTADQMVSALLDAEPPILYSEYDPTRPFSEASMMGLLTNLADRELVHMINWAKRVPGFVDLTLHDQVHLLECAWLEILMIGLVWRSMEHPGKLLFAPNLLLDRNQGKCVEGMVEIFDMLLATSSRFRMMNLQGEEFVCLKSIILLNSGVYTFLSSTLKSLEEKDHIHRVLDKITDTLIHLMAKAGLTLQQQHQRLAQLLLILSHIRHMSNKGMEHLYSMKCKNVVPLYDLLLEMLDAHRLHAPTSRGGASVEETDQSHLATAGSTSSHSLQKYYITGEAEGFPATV
# Summary of the method: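 VM7Luc4E2 cells (endogenous full-length ER-alpha, stable 4xERE-luciferase) were grown 5 days in phenol red-free medium with charcoal-stripped FBS, then exposed 22 h at 37C to compounds plus 0.1 nM (final) 17beta-estradiol; ONE-Glo luminescence read-out.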
# [10] = qHTS assay to identify small molecule HDAC inhibitors (AID 1259364); note: top concentration of the series differs between compounds; nearly all actives have a fitted effect of over 45% in size
# Summary of the method: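 Wild-type HCT-116 cells were plated overnight, exposed to compounds for 2 h at 37 °C, then given HDAC-Glo class I/II luminogenic reagent for 30 min at room temperature before luminescence was read.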
# [11] = biological target: Estrogen receptor beta (Homo sapiens) (UniProt Q92731); experiment: qHTS assay to identify small molecule agonists of the estrogen receptor beta (ER-beta) signaling pathway (AID 1259377; active = well fitted activation curve with a large enough effect in the signal ratio in the repeat runs, not every such curve was filed as active; the % refers to the signal ratio)
# Chain of Estrogen receptor beta (Homo sapiens) (Q92731 whole entry, looked up, the tested form may be a part): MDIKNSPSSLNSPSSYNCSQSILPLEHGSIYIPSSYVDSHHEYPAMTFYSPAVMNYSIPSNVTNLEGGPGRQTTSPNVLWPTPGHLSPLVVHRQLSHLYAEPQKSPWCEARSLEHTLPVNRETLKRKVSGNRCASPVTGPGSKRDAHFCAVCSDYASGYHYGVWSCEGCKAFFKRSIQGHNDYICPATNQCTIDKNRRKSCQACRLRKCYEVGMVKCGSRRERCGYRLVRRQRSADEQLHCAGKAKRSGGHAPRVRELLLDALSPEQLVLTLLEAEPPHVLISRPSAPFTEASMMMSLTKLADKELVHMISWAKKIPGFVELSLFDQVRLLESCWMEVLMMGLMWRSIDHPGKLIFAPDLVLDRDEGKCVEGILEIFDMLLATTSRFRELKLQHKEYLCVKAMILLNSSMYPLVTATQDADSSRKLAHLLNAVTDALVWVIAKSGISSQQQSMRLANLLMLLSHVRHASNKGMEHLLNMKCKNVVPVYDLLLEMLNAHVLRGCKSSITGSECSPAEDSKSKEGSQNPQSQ
# Summary of the method: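 Agonist mode cell assay in GripTite HEK293T cells expressing an ER-beta fusion that drives beta-lactamase from an Upstream Activator Sequence; 16 hr compound exposure at 37C, then 2 h LiveBLAzer B/G FRET substrate at room temperature, fluorescence read-out.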
# [12] = qHTS assay to identify small molecule antagonists of the estrogen receptor beta (ER-beta) signaling pathway - cell viability counter screen (AID 1259382);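 note: HEK293T cells carrying ER-beta-UAS-bla reporter stimulated with estradiol; series mostly up to about 92 µM; nearly all actives have a fitted effect of over 55% in size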
# Summary of the method: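 ER-beta-UAS-bla HEK293T cells (2,000/well, 2% charcoal-stripped FBS) were pre-incubated 6 hr at 37C, then given compound plus 1nM final 17-beta-estradiol for 16 hr. Viability was read in the same wells by CellTiter-Glo luminescence after 30 min at room temperature.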
# [13] = biological target: Estrogen receptor (Homo sapiens) (UniProt P03372); experiment: qHTS assay to identify small molecule agonists of the estrogen receptor alpha (ER-alpha) signaling pathway in the presence of an antagonist (AID 1259383; calls by dose curve; note: nearly all actives have a fitted effect of over 15% in size; note: potency is the fitted concentration of half-maximal effect; for activation: top concentration of the series differs between compounds)
# Summary of the method: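 VM7Luc4E2 cells (endogenous full-length ER-alpha, 4×ERE-luciferase) were precultured 5 days in phenol red-free medium with 10% charcoal-stripped FBS, given 10.0nM ICI-182,780 (final), then treated with compounds at 15 concentrations for 22hr at 37C; luminescence read with ONE-Glo.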
# [14] = qHTS assay to identify small molecule agonists or antagonists of the thyroid stimulating hormone receptor (TSHR) signaling pathway - wild type cell line counter screen (AID 1259384; calls by dose curve)
# Summary of the method: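 Counter screen in untransfected Hek293: compounds (15-point titration, triplicate) plus phosphodiesterase inhibitor Ro20-1724 added after 18 h plating; 30 min RT. Intracellular cAMP via competitive d2/cryptate immunoassay, 1 h incubation.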
# [15] = biological target: Thyrotropin receptor (Homo sapiens) (UniProt P16473); experiment: qHTS assay to identify small molecule antagonists of the thyroid stimulating hormone receptor (TSHR) signaling pathway (AID 1259385; calls by dose curve; note: nearly all actives have a fitted effect of over 20% in size)
# Chain of Thyrotropin receptor (Homo sapiens) (P16473 whole entry, looked up): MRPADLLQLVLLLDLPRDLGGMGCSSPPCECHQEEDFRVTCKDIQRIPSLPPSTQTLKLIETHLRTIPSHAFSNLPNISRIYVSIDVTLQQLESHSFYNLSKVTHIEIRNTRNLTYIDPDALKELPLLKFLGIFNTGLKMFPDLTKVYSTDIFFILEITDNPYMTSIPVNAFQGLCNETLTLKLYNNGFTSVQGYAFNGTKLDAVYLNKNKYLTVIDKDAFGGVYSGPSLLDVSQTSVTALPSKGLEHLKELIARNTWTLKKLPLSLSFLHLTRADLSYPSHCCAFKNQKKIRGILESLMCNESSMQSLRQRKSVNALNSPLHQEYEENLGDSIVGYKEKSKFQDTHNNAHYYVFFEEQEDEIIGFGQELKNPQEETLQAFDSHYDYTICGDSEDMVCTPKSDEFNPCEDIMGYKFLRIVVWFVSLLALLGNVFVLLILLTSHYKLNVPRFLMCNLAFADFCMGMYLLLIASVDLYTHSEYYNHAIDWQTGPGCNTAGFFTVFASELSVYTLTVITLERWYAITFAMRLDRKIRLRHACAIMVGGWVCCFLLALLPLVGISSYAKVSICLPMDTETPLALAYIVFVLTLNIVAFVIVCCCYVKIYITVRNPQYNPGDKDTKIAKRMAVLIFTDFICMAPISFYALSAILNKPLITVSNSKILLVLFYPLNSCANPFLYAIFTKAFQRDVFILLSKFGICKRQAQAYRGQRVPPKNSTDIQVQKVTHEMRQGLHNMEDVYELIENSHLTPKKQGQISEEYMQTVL
# Summary of the method: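 Antagonist mode: compound-treated TSHR-expressing HEK293 cells were stimulated with 1.5 ng/mL TSH (final) in presence of Ro20-1724 for 30 min at RT. HTRF cAMP detection after 1 h; each compound tested at 15 concentrations, triplicate.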
# [16] = qHTS assay to identify small molecule antagonists of the androgen receptor (AR) signaling pathway using the MDA cell line in the presence of 0.5 nM R1881 - cell viability counter screen (AID 1259242); note: nearly all actives have a fitted effect of over 45% in size
# Summary of the method: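 MDA-kb2 cells (human breast carcinoma, stably carrying MMTV-luciferase reporter) were exposed to compounds with 0.5 nM R1881 (final) for 16 hr at 37C, 0% CO2; viability then read as live-cell protease fluorescence (CellTiter-Fluor, 30 min) in the same wells.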
# [17] = qHTS assay to identify small molecule antagonists of the sonic hedgehog signaling (Shh) pathway (AID 1259369; calls by dose curve; note: nearly all actives have a fitted effect of over 45% in size; note: potency is the fitted concentration of half-maximal effect)
# Summary of the method: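 NIH/3T3-derived 3T3Gli1-Luc cells with stably integrated Gli1-Luc reporter were preincubated 4hr at 37 C, then given compounds in DMSO plus Shh conditioned medium and incubated 24hr. Firefly luciferase luminescence read after 30min reagent at room temperature.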
# [18] = biological target: Estrogen receptor beta (Homo sapiens) (UniProt Q92731); experiment: qHTS assay to identify small molecule antagonists of the estrogen receptor beta (ER-beta) signaling pathway (AID 1259378; active = well fitted inhibition curve with a large enough effect in the signal ratio in the repeat runs, not every such curve was filed as active; the % refers to the signal ratio)
# Summary of the method: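 Antagonist mode: compounds added to beta-lactamase reporter HEK293T ER-beta-UAS cells stimulated with E2 (1nM final), 16 hr at 37C. LiveBLAzer B/G FRET substrate, 2 hours room temperature, fluorescence read-out.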
# [19] = qHTS assay to identify small molecule agonists of the estrogen receptor beta (ER-beta) signaling pathway - cell viability counter screen (AID 1259380); note: nearly all actives have a fitted effect of over 30% in size
# Summary of the method: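 ER-beta-UAS-bla HEK293T cells in medium with 2% charcoal-stripped FBS were preincubated 6 hr at 37C, dosed with compound in DMSO for 16 hr, then after the bla read, CellTiter-Glo was added for 30 min at room temperature; luminescence recorded.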
SMILES,Potency [1],Potency [2],Potency [3],Potency [4],Potency [5],Potency [6],Potency [7],Potency [8],Potency [9],Potency [10],Potency [11],Potency [12],Potency [13],outcome [14],Potency [15],Potency [16],Potency [17],Potency [18],Potency [19],PLD induction [3]
Oc1c(I)cc(Cl)c2cccnc12,inactive,27.3 µM (active) and 26.6 µM (active),inactive,inactive,inactive,inactive,38.5 µM (active),48.5 µM (active),,,,,,,,,,,,
CC[N+](CC)(CC)CCOc1ccc(/C=C/c2ccccc2)cc1,inactive,,inactive,inactive,inactive,inactive,inactive,9.44 µM (active),13.3 µM (active),inactive,inactive,inactive,inactive,inactive,inactive,,,,,
C#C[C@]1(O)CC[C@H]2[C@@H]3[C@H](C)CC4=C(CCC(=O)C4)[C@H]3CC[C@@]21C,,,inactive,inactive,inactive,inactive,inactive,inactive,inactive,,,inactive,0.0841 µM (active),,,inactive,29.8 µM (active),inactive,inactive,
Cc1cc(-c2ccc(N=Nc3cc(S(=O)(=O)O)c4ccccc4c3N)c(C)c2)ccc1N=Nc1cc(S(=O)(=O)O)c2ccccc2c1N,inactive,,,inactive,inactive,inactive,inactive,3.88 µM (active),7.74 µM (active),inactive,inactive,inactive,inactive,inactive,inactive,,,inactive,,
CC1=CCC(=C(C)C)CC1,,,,inactive,inactive,inactive,inactive,inactive,inactive,inactive,,inactive,inactive,,,inactive,inactive,,inactive,
c1cnccn1,,,,inactive,inactive,inactive,inactive,inactive,inactive,inactive,,inactive,inactive,inactive,inactive,inactive,inactive,,inactive,
CNC(=O)c1ccccc1Sc1ccc2c(/C=C/c3ccccn3)n[nH]c2c1,inactive,,,,13.3 µM (active),,inactive,26.6 µM (active),,,,,,inactive,inactive,,,,,
C=CCn1c(=O)n(CC=C)c(=O)n(CC=C)c1=O,inactive,,,inactive,inactive,,inactive,inactive,,,,inactive,,inactive,inactive,inactive,,inactive,inactive,
CC[N+](CC)(CC)CCOC(=O)C(C1CCCC1)C1CCCC1,inactive,,,inactive,inactive,inactive,inactive,,,inactive,,inactive,inactive,,,,inactive,,,0.0817% [at 7.66 µM]
